Screening results deposited in PubChem by National Center for Advancing Translational Sciences (NCATS).
The list is not random: actives were taken first. Their share in the collection is about 7.8%.
HCV inh – HCV inhibition; Potency, µM (series often up to 41.8 µM), without a hit: top-dose activity change, negative = inhibition, hits mostly inhibitors; Huh7.5.1 HCVcc-Cre infection, luciferase reporter, 44 h; 340,000 compounds, 3.4% hits; active = well fitted inhibition curve with a large enough effect; inconclusive = small, poorly fitted or top-dose-only effect, or another doubt; inactive = no such curve, though single readings can be large or run the other way; note: potency is the fitted concentration of half-maximal effect
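Whole-lifecycle infectious HCVcc-Cre system; cells 1,000/well, compound then virus (~0.5 moi) added 4 h after plating, 44 h culture. Luciferase read 15 sec following 15 min substrate incubation, room temp.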
Vaccinia mCherry – vaccinia inhibition (mCherry reporter); Vaccinia virus mCherry reporter infection, fluorescence; Potency, µM (series often up to 36.5 µM), for the others: at the top dose activity change, negative = inhibition, usual class: inhibitors; 310,000 compounds, 0.63% hits; calls by dose curve; tested in A549 cells; note: potency is the fitted concentration of half-maximal effect; nearly all actives have a fitted effect of over 35% in size
Marburg entry inh – inhibitors of Marburg virus binding or cell entry. Marburg virus pseudotyped entry inhibition, cell reporter. Potency, µM (series often up to 37.8 µM), inactives show at the highest dose activity change, negative = inhibition, hits mostly inhibitors. 300,000 compounds, 1.8% hits; calls by dose curve; tested in HEK293 cells; note: potency is the fitted concentration of half-maximal effect
HCMV inh – blocks human cytomegalovirus replication. HFF cells, HCMV-luciferase reporter, 72 h; stronger effect = lower value. activity change, negative = inhibition, % at 57.5 µM. 410,000 compounds, 4.5% hits; in the data active = activity change below about -60%; inconclusive = no clear call, values can overlap the other calls; inactive = above about -39%
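Two compound doses tested in HFFs infected with HCMV-luciferase, MOI 1 PFU/cell, 72 h at 37C. Lysate luminescence read with OneGlo; data normalized against buffer-only and 10uM Salinomycin inhibitor controls.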
Lassa entry inh – inhibitors of Lassa virus binding or cell entry; Potency, µM (top dose mostly 37.9 µM), inactives show at the highest dose activity change, negative = inhibition, hits mostly inhibitors; Lassa virus pseudotype entry inhibition, cell reporter; 300,000 compounds, 1.2% hits; calls by dose curve; tested in HEK293 cells; note: potency is the fitted concentration of half-maximal effect; nearly all actives have a fitted effect of over 50% in size
VACV Venus inh – inhibitors of vaccinia virus (Venus reporter). Potency, µM (titrated, usually from 36.5 µM), for the others: at the highest dose activity change, negative = inhibition, usual class: inhibitors. 330,000 compounds, 0.46% hits. Vaccinia virus Venus reporter expression, fluorescence; calls by dose curve; tested in A549 cells; note: potency is the fitted concentration of half-maximal effect; nearly all actives have a fitted effect of over 30% in size
An asterisk follows results filed as active; i = inactive; ? = inconclusive; / = not tested or not shown; ! = a repeat was not active; [ ] = remark or other dose. % is set by controls: 0 for no effect and ±100 for the full control effect.

SMILES | HCV inh | Vaccinia mCherry | Marburg entry inh | HCMV inh | Lassa entry inh | VACV Venus inh
O=C(Nc1ccc(N2CCCCC2)cc1)c1ccccn1 | -18% | -17% | 0.46µM* | / | 0.52µM* | -4%
O=S(=O)(NCCc1ccc(F)cc1)c1ccccc1Br | / | / | / | / | -10%[46.1 µM] | /
Cc1cccc(CN2CCc3c(OCC(=O)N4CCCc5ccccc54)cccc3C2=O)c1 | ? | ? | ? | -20 | 4.5µM* | ?
COc1cc2c(cc1OC)C1C/C(=N\O)C(CC(C)C)CN1CC2 (stereo not drawn) | -30% | / | -23% | -3 | -10% | -14%
CC(C)NC(=S)N1CCN(C/C=C/c2ccccc2)CC1 | -10% | -6% | 0%[46.1 µM] | -35 | -4% | -13%
CCOC(=O)c1ccccc1NC(=O)Cn1ccn2nc(-c3ccc(OCC)cc3)cc2c1=O | / | -6% | / | 8 | ? | -4%
CC(=O)O[C@H]1C(=O)[C@@]2(C)[C@H]([C@H](OC(=O)c3ccccc3)[C@]3(O)C[C@H](OC(=O)[C@H](O)[C@@H](NC(=O)c4ccccc4)c4ccccc4)C(C)=C1C3(C)C)[C@]1(OC(C)=O)CO[C@@H]1C[C@@H]2O | ? | ? | ? | -70* | / | ?
Cc1ccc(S(=O)(=O)Nc2ccc(-c3nnc(SCc4ccccc4Cl)o3)cc2)cc1 | 5% | -24% | ? | -83* | ? | -20%
Cc1nc2ccccc2n1CC(O)COc1ccc(C(=O)O)cc1 (stereo not drawn) | / | -3% | 14%[46.1 µM] | -5 | -18%[46.1 µM] | 3%
COC(=O)c1[nH]c2c(c1C)C(=O)CC(c1cc(OC)c(OC)c(OC)c1)C2 (stereo not drawn) | 10µM* | / | / | -74* | / | /
C1=C2C[N+]3(CCCC3)CC2Cc2ccc3ccccc3c21 (stereo not drawn) | ? | -13%[1.46 µM] | ? | -65* | 0% | -20%
C=CCN1C=C/C(=C\C=C(C#N)C#N)c2ccccc21 | 10µM* | i | -22%[46.1 µM] | -20 | -14% | i
CC(C)(C)C(=O)OCOC(=O)[C@@H]1N2C(=O)[C@@H](N=CN3CCCCCC3)[C@H]2SC1(C)C | 0.5µM* | -3% | / | 22 | / | -21%
CC(C)(C)CC(C)(C)NCC(O)COc1ccc2c(c1)CCC2 (stereo not drawn) | ? | ? | 7.1µM* | -37 | ? | ?
O=[N+]([O-])c1ccc(O)c(C2CCCCC2)c1 | ? | ? | ? | -94* | ? | ?
CC(C)[C@H](CO)N(Cc1cccc(F)c1)c1nc(Nc2cccc(Cl)c2)c2ncn(C(C)C)c2n1 | ? | i | / | 22 | / | -22%
CCOC(=O)c1ccc(NC(=O)CCn2ccc(C)n2)cc1 | / | -1% | / | -5 | 4%[46.1 µM] | -2%
COc1cccc(N(CC(=O)Nc2cccnc2)S(C)(=O)=O)c1 | 9% | i | ? | -103* | 2%[46.1 µM] | -6%
COc1ccc(-n2c(C)c(C(C)=O)c(C(C)=O)c2C)cc1OC | -1% | -11% | -27% | 3 | -26% | -7%
CCCCCn1c(=O)[nH]c2cc(C(=O)Nc3ccc(OC)c(OC)c3)ccc2c1=O | / | 8% | ? | 3 | 1%[46.1 µM] | 8%
O=C(c1ccc2c(=O)n(Cc3ccco3)c(=S)[nH]c2c1)N1CCN(Cc2ccc3c(c2)OCO3)CC1 | / | -22% | / | / | / | ?
CCC(C)C(=O)Nc1nc(C)c(-c2csc(Nc3cc(Cl)ccc3OC)n2)s1 (stereo not drawn) | ? | -19% | / | ? | / | -22%
CCOC(=O)c1cnc(-n2nc(C)cc2C)nc1Nc1ccc(N(C)C)cc1 | ? | / | ? | -5 | 7.3µM* | /
COc1ccc(OCC(=O)NNc2c3ccccc3nc3ccccc23)cc1 | 6.3µM* | -22% | ? | -75* | ? | ?
Cc1sc2ncnc(N3CCC(C(=O)Nc4ccc(C#N)cc4)CC3)c2c1C | 7% | -11% | 20% | -3 | -7% | -3%
SMILES | HCV inh | Vaccinia mCherry | Marburg entry inh | HCMV inh | Lassa entry inh | VACV Venus inh
Cc1cccc(NC(=O)c2ccccc2C(=O)O)c1 | 1% | / | 3% | 0 | 12% | /
c1ccc(C2[C@H]3CN(Cc4cccnc4)[C@H](c4ccccc4)C34CC2(c2cccnc2)C4)cc1 (stereo partly drawn) | 48%[8.37 µM] | -18% | / | -65* | / | ?
O=C(Nc1cccc(S(=O)(=O)Nc2ccc(Cl)cc2)c1)c1cc2c(s1)CCCC2 | 11µM* | ? | ? | -75* | ? | ?
Cc1ccccc1OCC(=O)Nc1nnc(S(=O)(=O)N(C)c2ccccc2)s1 | / | -7% | / | 14 | 5%[46.1 µM] | -4%
COc1ccc(-c2nc3ccc(C(=O)NCC(OC)OC)cc3nc2-c2ccc(OC)cc2)cc1 | ? | -1% | ? | -60* | -10% | -10%
Cc1ccc(NC(=S)N2CCN(c3ccccn3)CC2)c(C)c1 | 2% | / | / | -31 | / | /
O=S(=O)(NCC1CC1)c1cc(Cl)cc(Cl)c1 | 3% | i | -18%[46.1 µM] | -65* | 10%[46.1 µM] | -10%
COc1ccc2nc(Cl)c(C#N)cc2c1 | 5% | -1% | 2%[46.1 µM] | -36 | 8%[46.1 µM] | -20%
N#Cc1c(NC(=O)CCn2cnc3ccccc3c2=O)oc(-c2ccccc2)c1-c1ccccc1 | 10µM*! | / | ? | 26 | ? | ?
COc1ccc(CCNC(=O)C(=O)NCC2CCCN2S(=O)(=O)c2cc(C)ccc2C)cc1 (stereo not drawn) | ? | ? | ? | -7 | 11µM* | -27%
O=C(Nc1cccc(C(=O)OCc2cc(=O)n3nc(C4CC4)sc3n2)c1)c1ccc(F)cc1 | / | -5%[7.34 µM] | / | 79 | 1%[46.1 µM] | -14%[7.34 µM]
COc1ccc(-c2sc3ccc(OC)cc3c2C#CCCO)cc1 | ? | 0% | / | / | / | ?
COc1ccc(O)c(/C=N/NC(=O)c2ccc(CSc3nc(C)cc(C)n3)cc2)c1 | 5.6µM* | 8.9µM* | ? | -90* | ? | ?
COc1ccc2oc(=O)c(-c3csc(Nc4ccc(O)cc4)n3)cc2c1 | 11µM* | ? | ? | ? | 10µM* | ?
Cc1ccc2c(c1)N(CCC(=O)NCc1ccccc1Cl)C(=O)CO2 | / | 2% | -2%[46.1 µM] | -31 | 2%[46.1 µM] | -2%
Cc1ccc(Cl)cc1NC(=O)CC(O)(C(F)(F)F)C(F)(F)F | 22µM* | ? | ? | -102* | ? | 28µM*
CC(C)N1CCc2c(sc(NC(=O)c3nc4ccccc4s3)c2C(N)=O)C1 | ? | -24% | 2%[46.1 µM] | -36 | ? | -18%
Cc1cccc(NCc2ccc(O)c3ncccc23)c1C | ? | -26% | ? | -96* | ? | -14%
C=CC(=O)N1C/C(=C/c2ccc(Cl)cc2)C(=O)/C(=C\c2ccc(Cl)cc2)C1 | 4.5µM* | 2.8µM* | ? | -100* | 2.2µM* | 5.6µM*
CCOc1cccc2sc(Cl)nc12 | 27% | -7% | ? | 28 | ? | -20%
CC(C)OC(=O)[C@H](C)NC(=O)N1CCc2nc(COc3ccccc3)c3c(c2C1)CO[C@@H](C)C3 | / | / | -36%[14.2 µM] | / | / | /
CC(=O)Nc1ccc(C23CC4CC(CC(C4)C2)C3)cc1 | -1% | / | / | -22 | / | /
Fc1ccc(CN(Cc2ccccc2)C(c2cccs2)c2nnnn2C2CCCCC2)cc1 (stereo not drawn) | ? | -15% | ? | -77* | ? | -25%
Cc1ccc2nc(/C(C#N)=C\c3ccc(N4CCOCC4)o3)[nH]c2c1 | ? | 17% | ? | 137 | -29% | i
